Source: PubChem BioAssay (NCI)
About 83,000 compounds went through this panel and 20% of them were active in at least one assay; those are over-represented in the sample as a whole.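 How to read the values: 0–100, growth inhibition (40 = 60% inhibited); 0, no net growth; -100 to 0, cell death (-40 = 40% of starting cells died; -100 = all dead).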 Values without a mark were called inactive. Active and inactive are the calls of the source. How the source made its calls: active means growth percent below 10; inactive means the rest.

test system: HL-60(TB) leukemia; test: NCI-60 one-dose screen, 48 h (100 = growth as untreated, 0 = no growth, -100 = all killed); conditions: 10 µM unless noted

With `C/C(O)=C(/C=N/C(=S)Nc1ccccc1)C(=O)Nc1ccccc1C` as the molecule, how does the growth read?
The growth was 94.7%.

How did the growth turn out when `COC1=CC(c2ccc[nH]2)=N/C1=C\c1[nH]c(C)c(C(=O)OC(C)C)c1C` was run?
Its growth is 2.29% (active).

With `C#CC(F)(F)[C@]1(O)CCC2C3CCC4=CC(=O)CCC4=C3[C@@H](c3ccc(N(C)C)cc3)C[C@@]21C` (stereo partly drawn) as the molecule, how does the growth read?
Its growth is 56%.
